# Measurements: PMC4336329 (PLoS ONE, 2015)
# The campaign covered roughly 310,000 compounds. About 14,000 (4.5%) showed an effect of 50% or more. The effect is printed as a negative number. This is one part of a sample in which strong results are shown more often than they occur.
# Biological target: human ether-à-go-go-related gene (hERG) potassium channel (human, UniProt Q12809)
# Experiment: primary screen, population patch clamp on CHO cells stably expressing hERG; higher = less effect of the substance
# 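Further: peak tail current of the secondary pulse compared with the same well before compound.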
# Chain of human ether-à-go-go-related gene (hERG) potassium channel (Q12809 whole entry, looked up): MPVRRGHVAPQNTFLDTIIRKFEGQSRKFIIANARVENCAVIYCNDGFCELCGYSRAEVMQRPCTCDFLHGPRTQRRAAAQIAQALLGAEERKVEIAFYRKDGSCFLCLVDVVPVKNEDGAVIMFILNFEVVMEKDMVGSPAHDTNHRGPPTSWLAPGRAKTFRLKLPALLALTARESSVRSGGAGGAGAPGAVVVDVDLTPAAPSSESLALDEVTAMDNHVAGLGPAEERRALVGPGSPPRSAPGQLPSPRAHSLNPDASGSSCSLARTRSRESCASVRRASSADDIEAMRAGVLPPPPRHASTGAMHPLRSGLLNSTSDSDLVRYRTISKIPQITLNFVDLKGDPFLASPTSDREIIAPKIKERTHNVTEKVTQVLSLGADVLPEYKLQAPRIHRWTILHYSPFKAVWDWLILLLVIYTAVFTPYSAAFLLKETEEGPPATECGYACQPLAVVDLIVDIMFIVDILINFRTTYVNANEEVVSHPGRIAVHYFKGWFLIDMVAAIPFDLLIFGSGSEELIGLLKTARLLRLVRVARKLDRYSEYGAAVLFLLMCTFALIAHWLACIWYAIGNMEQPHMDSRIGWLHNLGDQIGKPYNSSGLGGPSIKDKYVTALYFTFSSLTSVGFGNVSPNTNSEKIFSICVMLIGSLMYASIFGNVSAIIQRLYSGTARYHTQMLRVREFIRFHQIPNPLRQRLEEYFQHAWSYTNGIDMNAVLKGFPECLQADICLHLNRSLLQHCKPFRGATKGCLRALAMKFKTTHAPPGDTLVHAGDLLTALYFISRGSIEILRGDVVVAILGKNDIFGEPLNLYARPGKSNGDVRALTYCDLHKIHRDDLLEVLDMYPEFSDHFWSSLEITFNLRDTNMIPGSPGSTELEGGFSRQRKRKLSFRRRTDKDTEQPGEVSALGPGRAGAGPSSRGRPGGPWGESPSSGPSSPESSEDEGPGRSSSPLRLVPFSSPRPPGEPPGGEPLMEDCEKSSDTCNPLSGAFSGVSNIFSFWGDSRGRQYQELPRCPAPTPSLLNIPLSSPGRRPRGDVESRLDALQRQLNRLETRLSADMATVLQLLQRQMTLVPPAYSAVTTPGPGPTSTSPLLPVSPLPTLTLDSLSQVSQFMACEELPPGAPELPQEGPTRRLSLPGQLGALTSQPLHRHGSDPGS
row,SMILES,"hERG current change (%, negative = inhibition) at 10uM [%]"
1,CC(=O)Oc1ccc2oc(=O)c3c(c2c1)CCCN3C(=O)CN1CCN(c2ncccn2)CC1,-7.91
2,CC[n+]1c(/C=C/C=C/N(C(C)=O)c2ccccc2)sc2ccccc21.[I-],-69.8
3,CCS(=O)(=O)c1nc(S(=O)(=O)c2ccc(Cl)cc2)c(N2CCC3(CC2)OCCO3)s1,-51.5
4,COc1ccc(-n2nnnc2SCC(=O)Nc2nc3c(s2)CCCC3)cc1,9.26
5,N#Cc1ccccc1CSc1nc2ncc(Br)cc2[nH]1,5.22
6,O=C(c1cccc(S(=O)(=O)N2CCN(c3ccccc3)CC2)c1)N1CCCCCCC1,-33.4
7,Cc1noc(C)c1COC(=O)C1CC(O)CN1S(=O)(=O)c1ccc(Cl)cc1 (centres unmarked),-8.48
8,O=C(NCc1ccccc1)C(c1ccco1)N(C(=O)c1cnccn1)c1ccc(F)cc1 (centres unmarked),10.5
9,COc1ccc(C(=O)NCCNc2nc3cc(C)c(C)cc3cc2C)cc1,7.22
10,CNC(=O)COc1coc(CN2CCN(Cc3ccccc3)CC2)cc1=O,1.83
11,O=C(CCCNC(=O)/C(=C/c1ccc(Br)cc1)NC(=O)c1ccccc1)OCc1ccccc1,-38.8
12,COc1ccc(C2NC(=O)c3ccccc3N2)cc1OC (centres unmarked),13
13,CCOc1cccc(C(=O)NC(=S)Nc2ccc(N3CCN(CC)CC3)cc2)c1,-72.1
14,O=C(Nc1cc(S(=O)(=O)N2CCCCC2)ccc1Cl)C1=NN(c2ccccc2)C(=O)CC1,12.6
15,CCCCN1CCc2c(c3ccccc3n2Cc2ccccc2)C1,-72.9
16,O=C(Nc1ncc(C(F)(F)F)cc1Cl)C1COc2ccccc2O1 (centres unmarked),-3.76
17,CCOc1ccc(N2C(=O)CC(NC3CCN(C(=O)c4cccs4)CC3)C2=O)cc1 (centres unmarked),-24.7
18,Cc1cccc(C(=O)N2CCN=C2SCc2ccc([N+](=O)[O-])cc2)c1,-51.9
19,CCOc1nc(-c2ccccc2O)nc2ccccc12,2.42
20,COc1cccc(CNC(=O)CCNC(=O)N2CCn3c2nc2ccccc23)c1,-3.38
21,Cc1ccc(C(=O)NC2CCCC(C)C2C)cc1S(=O)(=O)N1CCCCC1 (centres unmarked),-20.6

row,SMILES,"hERG current change (%, negative = inhibition) at 10uM [%]"
1,CCN(CC)CCC(c1cc(OC)c(OC)c(OC)c1)c1c(OC)cc(OC)c2c(-c3ccccc3)cc(=O)oc12 (centres unmarked),-16.8
2,O=C(CNc1cccc(S(=O)(=O)N2CCCCCC2)c1)Nc1cccc([N+](=O)[O-])c1,-71.9
3,CCN(CC)CCN(C(=O)C1=COCCO1)c1nc2ccc(C)cc2s1.Cl,-78.3
4,COc1cc(CNC(C)(C)CO)cc(Br)c1OCc1ccc(Cl)cc1.Cl,-45.7
5,CSCCC(NC(=O)c1cc(S(=O)(=O)N2CCOCC2)ccc1F)c1nc2ccccc2[nH]1 (centres unmarked),-5.27
6,COc1cc(OC)cc(C(=O)OCCNC(=O)Cn2cnc3c2c(=O)n(C)c(=O)n3C)c1,0.82
7,CC(C)C(C(=O)Nc1ccccc1F)N1C(=O)c2ccccc2C1=O (centres unmarked),-3.78
8,Cc1cccc(N=C2NN=C(c3ccccc3F)CS2)c1C,41.8
9,Cc1onc(-c2c(F)cccc2Cl)c1C(=O)Nc1cccc2nsnc12,-20.6
10,CCC(CC)c1nnc(NC(=O)CCc2ccc(OC)cc2)s1,13.1
11,CCOc1ccccc1CN1CCN(Cc2cccc3c2OCO3)CC1CCO (centres unmarked),-62.6
12,Br.CC(C)CC(N)C(=O)OCc1ccc([N+](=O)[O-])cc1 (centres unmarked),7.33
13,Cc1nc(Cc2nnc(SCC(=O)Nc3c(C)cccc3C)o2)cs1,15.1
14,COc1ccc(-c2c(C)oc3c(CN4CCCCC4C)c(O)ccc3c2=O)cc1 (centres unmarked),-16.6
15,COC(=O)c1sccc1NC(=O)c1c(-c2ccccc2)noc1C,-26.5
16,O=c1[nH]c(=S)n(C2CC2)c(O)c1C=Nc1cccc(C(F)(F)F)c1,12.8
17,Cc1ccccc1CN1CCc2cc([N+](=O)[O-])ccc21,19.1
18,CCc1ccc2[nH]c3nc(N/N=C/c4ccc(O)cc4O)nnc3c2c1,3.31
19,COc1ccccc1N1CCN(CCOc2c(OC)cccc2OC)CC1.Cl,-34.6
20,COc1ccc(CNC(=O)CCS(=O)(=O)c2ccc(Br)cc2)cc1,7.33
21,COc1cc2ccccc2cc1C(=O)Nc1ccncc1,-24.8

row,SMILES,"hERG current change (%, negative = inhibition) at 10uM [%]"
1,CCOC(=O)N1CCN(c2nnc(-c3ccc(C)cc3)c3ccccc23)CC1,-70.1
2,Cc1ccc(Sc2ccc([N+](=O)[O-])cc2[N+](=O)[O-])nc1,-19.1
3,CC(C)CC12CN3CCN(CC(C3)C1O)C2 (centres unmarked),-1.15
4,Cc1ccc(N2CCN(CC(O)COc3cccc4ccccc34)CC2)cc1 (centres unmarked),-25.1
5,O=C(C1CCCCC1)N1CCCC(c2nc3c(nnn3Cc3ccccc3)c(=O)[nH]2)C1 (centres unmarked),-8.73
6,CC(C)(O)C#Cc1ccc(CN2CCN(CCc3ccccc3)C(CCO)C2)s1 (centres unmarked),-30.7
7,COc1ccc(OCCOCCN2CCOCC2)cc1,5.25
8,CN(C(=O)COC(=O)c1cc(S(=O)(=O)N2CCCCC2)ccc1N1CCOCC1)C1CCS(=O)(=O)C1 (centres unmarked),-6.63
9,Nc1c(Cl)cc(C2=NCCn3c2c2ccc([N+](=O)[O-])cc2[n+]3[O-])cc1Cl,-54.8
10,COc1ccccc1OCCNC(=O)c1cc(F)c(F)cc1Cl,-2.68
11,O=C(CSc1nnc(-c2ccccc2)o1)c1nnc(-c2ccccc2)o1,20.1
12,CCOC(=O)COc1ccc(S(=O)(=O)Nc2ccc3c(c2)OCCO3)cc1,-3.24
13,CCc1cc(CNC(=O)c2cccc(OC3CCN(S(C)(=O)=O)CC3)c2)on1,-70.3
14,COc1ccc2cc(CN(CCCN3CCOCC3)Cc3nnnn3C3CCCCC3)c(=O)[nH]c2c1,-26.5
15,CC(C)N1CCN(Cc2cccn2-c2ccccn2)CC1CCO (centres unmarked),-31.2
16,Cc1ccc(C(=O)/C=C/c2ccc(-c3ccccc3[N+](=O)[O-])o2)cc1,12.5
17,COc1ccc(Cl)cc1NC(=S)NC(=O)c1ccco1,-31.5
18,Cc1ccc(N/N=C(\C#N)C(=N)N2CCCCC2)cc1,-47.7
19,CCCCCCn1c(=O)[nH]c2c(c1=O)CCC2,-3.06
20,COc1ccc(CCNC(=O)c2cccc(S(=O)(=O)NC(C)c3ccccc3)c2)cc1 (centres unmarked),6.04
21,O=C(Nc1ccccc1)NC1CCCCNC1=O (centres unmarked),21.4

row,SMILES,"hERG current change (%, negative = inhibition) at 10uM [%]"
1,O=C(Nc1ccccc1)C(c1ccccc1)c1ccccc1,15.1
2,CC(C)(C)c1ccc(CCC(CC(=O)O)CC(=O)O)cc1,-11.9
3,Cc1ccc(-n2nnnc2SCC(=O)Nc2cccc(NC(=O)c3ccco3)c2)cc1C,-6.49
4,N/C(=N\OC(=O)c1cccnc1)c1ccc(Cl)cc1Cl,12.7
5,CC(C)CCN1C(Nc2ccccc2)=NC[C@@H]1Cc1ccccc1,-47.9
6,O=C(Cn1ncc2c(=O)oc3ccccc3c21)N1CCN(C(=O)c2ccco2)CC1,-73.6
7,COC(CNc1nc(SC)nc2sc3c(c12)CCN(C)C3)OC,-52.5
8,COc1cc(C)ccc1OCc1cc(C(=O)NCCN2CCOCC2)no1,2.08
9,CCN(C(=O)COC(=O)c1cc(-c2cccc3ccccc23)nc2ccccc12)C1CCS(=O)(=O)C1 (centres unmarked),-6.23
10,COc1ccc(C2/C=C\CN(CC(C)C)CC(=O)N2Cc2ccc(F)cc2)cc1 (centres unmarked),-6.03
11,O=C(NCc1ccco1)/C(=C/C=C/c1ccccc1)NC(=O)c1ccco1,-36.4
12,O=C(Nc1ccccc1)c1nnn(Cc2ccccc2)c1NC(=O)C(F)(F)F,-7.45
13,CCC(CC)C(=O)N1N=C(c2ccc(NS(C)(=O)=O)cc2)CC1c1ccccc1 (centres unmarked),-41.4
14,C/C(=N\N1CCN(Cc2ccccc2)CC1)c1ccco1,-1.45
15,COc1ccc(OC)c(CCNC(=O)C(C)n2nc(C)c3c(C)n(-c4ccc(C)cc4)nc3c2=O)c1 (centres unmarked),-53.2
16,O/N=C1/C2C3CC4C5C3C1C5C1(OCCO1)C42 (centres unmarked),4.44
17,O=C(NC(Cc1c[nH]c2ccccc12)C(=O)O)c1cccs1 (centres unmarked),18.6
18,Cc1c(C(=O)N2CCN(C(=O)c3ccco3)CC2)sc2nc(-c3ccc(F)cc3)cn12,-76.9
19,COc1ccc(Cn2nnnc2C(c2ccccn2)N2CCN(c3cc(Cl)ccc3C)CC2)cc1 (centres unmarked),-9.87
20,CCOC(=O)C1(CCOc2ccccc2)CCN(Cc2ccc(OC)c(O)c2)CC1,-82.2
